Structures are written as SMILES. “And” between values parts separate entries of the source, which are not always exact repeats. Identical values can stand only once. Counter-ions that a name gives are not always drawn.

Data on 40 compounds can be found in the supplement of paper PMC10127200.

For the test, the system named is FB. Briefly: Euclidean distance of Cell Painting phenotypic profile (signed KS, 77 features) to DMSO centroid (dimensionless distance); 5 or 10 uM (library dependent); higher = stronger phenotypic change vs DMSO (phenoactivity). The following applies: 48 h. An outline of the steps: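 Five cancer lines, together with a healthy fibroblast line, received library compounds for 48 h at a library-dependent 10 or 5 uM and 0.1% DMSO final. Harmony then derived 77 features from confocal 20X images (9 fields/well) of the stained cells, scoring each as a signed Kolmogorov-Smirnov statistic against same-plate vehicle wells. After plate-position correction, correlation weighting and replicate averaging at the top dose, phenoactivity was taken as each profile's Euclidean distance to the median vehicle profile.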
With `CO/N=C(\C(=O)N[C@@H]1C(=O)N2C(C(=O)O)=C(CSC(=O)c3ccco3)CS[C@H]12)c1csc(N)n1` [Ceftiofur], the Euclidean distance was determined as 0.698.

In turn, `C[C@H](CCC(=O)O)[C@H]1CC[C@H]2[C@@H]3[C@H](O)C[C@@H]4C[C@H](O)CC[C@]4(C)[C@H]3C[C@H](O)[C@]12C` [Cholic acid] registered an Euclidean distance of 0.727.

`O=c1oc2cc(O)ccc2s1` [Tioxolone]: the Euclidean distance stood at 0.922.

The compound `Cc1cnc(Nc2ccc(OCCN3CCCC3)cc2)nc1Nc1cccc(S(=O)(=O)NC(C)(C)C)c1` showed an Euclidean distance of 4.43.

With `CCCNC(C)C(=O)Nc1ccccc1C` (stereo not given) [Prilocaine], the Euclidean distance worked out at 1.93.

In the case of `C[C@H]1CNC(=O)c2cnn3ccc(nc23)N[C@H](C)c2cc(F)ccc2O1`, the Euclidean distance was found to be 3.45.

`CNCCc1ccccn1` [Betahistine mesylate] showed an Euclidean distance of 0.999.

`CCN1CCC[C@H]1CNC(=O)c1cc(S(N)(=O)=O)ccc1OC` [Levosulpiride]: the Euclidean distance stood at 0.991.

In turn, `S=C(NCc1ccc2c(c1)OCO2)N1CCN(c2ncnc3c2oc2ccccc23)CC1` [Amuvatinib (MP-470)] gave an Euclidean distance of 1.07.

`Cc1ccc(NC(=O)C2(c3ccc4c(c3)OC(F)(F)O4)CC2)nc1-c1cccc(C(=O)O)c1` [VX-809 (Lumacaftor)] returned an Euclidean distance of 0.88.

`CCOC(=O)c1ccc(O)cc1` [Ethylparaben] had an Euclidean distance of 0.865.

As for `CCCCCCCCCCCCCCCC(=O)O[C@@H]1[C@@H](O)[C@@H](O)[C@@H]([C@H](NC(=O)[C@@H]2C[C@@H](CCC)CN2C)[C@H](C)Cl)O[C@@H]1SC` [Clindamycin palmitate HCl], the Euclidean distance was found to be 1.12.

As to `CC(=O)c1c(C)c2cnc(Nc3ccc(N4CCNCC4)cn3)nc2n(C2CCCC2)c1=O`, the Euclidean distance was 6.3 and 5.78.

Compound `CC(C)c1ccc(NC(=O)Cn2cnc3c2c(=O)n(C)c(=O)n3C)cc1` had an Euclidean distance of 0.919.

In turn, `Cc1ccc(C(=O)Nc2ccc(CN3CCN(C)CC3)c(C(F)(F)F)c2)cc1C#Cc1cnc2cccnn12` gave an Euclidean distance of 1.08.

For the compound `CO[C@@H]1[C@H](OC(=O)/C=C/C=C/C=C/C=C/C(=O)O)CC[C@]2(CO2)[C@H]1[C@@]1(C)O[C@@H]1CC=C(C)C` [Fumagillin], the Euclidean distance worked out at 2.95.

Compound `O=C(NC1CCNCC1)c1n[nH]cc1NC(=O)c1c(Cl)cccc1Cl` showed an Euclidean distance of 4.13.

`C[C@H](CS)C(=O)N1CCC[C@H]1C(=O)O` [Captopril] had an Euclidean distance of 0.971.

The compound `O=C(OCc1ccccc1)c1ccccc1` [Benzyl benzoate] showed an Euclidean distance of 0.794.

Consider `CCCC(=O)[O-].[Na+]` [Sodium butyrate], for which the Euclidean distance stood at 1.13.

As to `N#CCNC(=O)c1ccc(-c2ccnc(Nc3ccc(N4CCOCC4)cc3)n2)cc1` [Momelotinib (CYT387)], the Euclidean distance turned out to be 3.49.

Consider `CCc1c2c(nc3ccc(OC(=O)N4CCC(N5CCCCC5)CC4)cc13)-c1cc3c(c(=O)n1C2)COC(=O)[C@]3(O)CC` [Irinotecan HCl Trihydrate], for which the Euclidean distance amounted to 4.08.

With `COC(=O)CCC(=O)CN` [Methyl Aminolevulinate Hydrochloride], the Euclidean distance came to 0.88.

`O=C(O)c1ccccc1O` [Salicylic acid] displayed an Euclidean distance of 0.648.

As for `CCCC(=O)Nc1ccc(OCC(O)CNC(C)C)c(C(C)=O)c1` (stereo not given) [Acebutolol HCl], the Euclidean distance is 1.3.

Regarding `CC(=O)O[C@H]1C(=O)[C@@]2(C)[C@H]([C@H](OC(=O)c3ccccc3)[C@]3(O)C[C@H](OC(=O)[C@H](O)[C@@H](NC(=O)c4ccccc4)c4ccccc4)C(C)=C1C3(C)C)[C@]1(OC(C)=O)CO[C@@H]1C[C@@H]2O` [Paclitaxel], the Euclidean distance is 2.69.

With `Nc1cc(Cl)c(N=C2NCCN2)c(Cl)c1` [Apraclonidine HCl], the Euclidean distance turned out to be 1.25.

Compound `COc1ccccc1OCC(O)CN1CCN(CC(=O)Nc2c(C)cccc2C)CC1` (stereo not given) [Ranolazine] gave an Euclidean distance of 0.669.

Compound `C1=N/C2=N/c3ccc(OCCN4CCCC4)c(c3)COC/C=C/COCc3cccc(c3)C(=C1)N2` [Pacritinib (SB1518)] returned an Euclidean distance of 3.49.

On to `CCOC(=O)[C@H](CCc1ccccc1)N[C@@H](C)C(=O)N1[C@H](C(=O)O)C[C@H]2CCCC[C@@H]21` [Trandolapril], for which the Euclidean distance worked out at 0.819.

`CC(=C(CCOC(=O)C(C)C)SSC(CCOC(=O)C(C)C)=C(C)N(C=O)Cc1cnc(C)nc1N)N(C=O)Cc1cnc(C)nc1N` (stereo in doubt) [Sulbutiamine] showed an Euclidean distance of 1.12.

With `CCN(CCO)CCCC(C)Nc1ccnc2cc(Cl)ccc12` (stereo not given) [Hydroxychloroquine Sulfate], the Euclidean distance is 5.29.

Turning to `CC(C)c1onc(-c2c(Cl)cccc2Cl)c1COc1ccc(/C=C/c2cccc(C(=O)O)c2)c(Cl)c1`, the Euclidean distance amounted to 1.26.

Turning to `OC(Cn1cncn1)(Cn1cncn1)c1ccc(F)cc1F` [Fluconazole], the Euclidean distance is 1.35.

In the case of `Cc1ccc(=O)n(-c2ccccc2)c1` [Pirfenidone], the Euclidean distance was determined as 0.845.

Regarding `CN(C)CCC=C1c2ccccc2CCc2ccccc21` [Amitriptyline HCl], the Euclidean distance worked out at 1.52.

Compound `CO[C@@H]1[C@@H](O[C@@H]2O[C@H](C)[C@@H](O[C@H]3C[C@@](C)(O)[C@@H](OC(=O)CC(C)C)[C@H](C)O3)[C@H](N(C)C)[C@H]2O)[C@@H](CC=O)C[C@@H](C)[C@@H](O)/C=C/C=C/C[C@@H](C)OC(=O)C[C@H]1OC(C)=O` [Josamycin] registered an Euclidean distance of 1.59.

In the case of `C[C@H]1NCc2cc(-c3ccc4c(=O)c(C(=O)O)cn(C5CC5)c4c3OC(F)F)ccc21` [Garenoxacin], the Euclidean distance was found to be 1.54.

For the compound `Cc1ccc2c(c1)C(=O)C1(O)CCN(c3ccccc3)C1=N2` (single isomer, unassigned; (-)) [(-)-Blebbistatin], the Euclidean distance is 1.03.

In turn, `C=CCCCCCCCCC(=O)[O-].C=CCCCCCCCCC(=O)[O-].[Zn+2]` [Zinc Undecylenate] came in with an Euclidean distance of 1.1.
